# FUS yeast rescue: rescues growth of FUS-expressing yeast. S. cerevisiae FUS-expressing, growth rescue, OD600, 24 h. Potency, µM (titrated, usually from 76.6 µM), most hits filed as activators. 0.24% of 390,000 active. AID 1347120;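 also: plate controls were DMSO vehicle for no effect and reference control for full effect; nearly all actives have a fitted effect of over 55% in size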
#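 Steps: raffinose overnight preculture; dilution to OD 0.005 in 2% galactose minimal medium; compound addition (concentration series); 24hr at 30C, 99% humidity; absorbance read at 600 nm.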
# PTAP TSG101 blk: blocks PTAP/TSG101 interaction to inhibit HIV-1 budding; Q99816; Fluorescence polarization, FITC-PTAP peptide / Tsg101 binding; Potency, µM (titrated, usually from 115 µM), for the others: top-dose activity change, negative = inhibition, most hits filed as inhibitors; 340,000 tested, under 10 active; AID 493005; active = well fitted inhibition curve with a large enough effect in the main read-out, with a control signal flat, not every such curve was filed as active; inconclusive = small, poorly fitted or top-dose-only effect, or effect the other way, or a change in a side signal; inactive = no such curve, though single readings can be large or run the other way; also: % of control where 0% means no effect
# Target sequence (Q99816 whole entry, looked up): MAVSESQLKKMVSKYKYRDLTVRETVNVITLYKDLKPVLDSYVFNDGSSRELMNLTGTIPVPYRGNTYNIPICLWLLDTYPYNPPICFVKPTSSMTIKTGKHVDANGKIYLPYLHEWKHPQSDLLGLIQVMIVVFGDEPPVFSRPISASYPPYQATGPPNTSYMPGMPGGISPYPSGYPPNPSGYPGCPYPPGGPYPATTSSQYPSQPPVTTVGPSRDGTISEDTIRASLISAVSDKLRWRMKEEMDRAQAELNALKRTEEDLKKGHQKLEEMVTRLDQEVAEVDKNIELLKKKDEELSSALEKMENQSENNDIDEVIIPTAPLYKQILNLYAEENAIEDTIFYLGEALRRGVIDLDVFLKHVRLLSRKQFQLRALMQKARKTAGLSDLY
#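 Fluorescence polarization binding of Tsg101 binding domain (10 uM final) to FITC-labeled PTAP peptide (50 nM final) in HEPES pH 7.5 buffer with NaCl, Tween 20, EDTA, TCEP. Compounds added before peptide; binding 20 min at RT.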
# aSyn rescue: rescues yeast growth from alpha-synuclein toxicity | Yeast expressing alpha-synuclein, growth rescue, BacTiter-Glo, 24 h | Potency, µM (highest dose often 46.1 µM), for inactives: top-dose growth rescue (activation), actives largely listed as activators | 0.14% of 370,000 active | AID 652106; also: % of control where 0% means no effect; nearly all actives have a fitted effect of over 65% in size
#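 Readout is rescue of growth in alpha-synuclein-expressing yeast, so inhibitors of toxicity appear as activators. Growth after 24 hr at 30 deg C in galactose medium is quantified by luminescence.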
# Abeta yeast res: restores growth of yeast expressing A-beta42 peptide; yeast expressing A-beta42, growth rescue, OD600, 48 h; response scale: 0% DMSO, 100% iron-clioquinol control; Potency, µM (highest dose often 46.1 µM), usual class: activators; 0.063% of 410,000 active; also: nearly all actives have a fitted effect of over 55% in size
#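 Yeast growth medium received pinned compounds, then yeast cells expressing toxic A-beta were added; plates incubated at 30 C for 48 hr. Growth read as absorbance at 600 nm, normalized to DMSO and equimolar FeCl3 plus clioquinol controls.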
# TDP-43 yeast inh: rescues yeast growth from TDP-43 toxicity. TDP-43 expressing yeast growth rescue, BacTiter-Glo, 24 h. Potency, µM (highest dose often 46.1 µM), without a hit: at the top dose growth rescue (activation), hits mostly activators. 1.8% of 410,000 active. AID 652104; also: % of control where 0% means no effect; nearly all actives have a fitted effect of over 50% in size
#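 Readout is BacTiter-Glo luminescence of cell growth, so inhibitors register as activators. TDP-43-expressing yeast at OD600=0.02 in galactose medium, after raffinose pregrowth to mid-log, were incubated with compound for 24 hr at 30 deg C.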
# Numbers without * were called inactive; i = inactive; ? = inconclusive; . = no result shown; [ ] = remark or other dose. This is a sample that favours compounds with a hit; in the whole collection about 2.1% have one here. Unless noted, calls follow the shape of the dose curve; as a rule, active = well fitted curve in the direction sought with a large enough effect; inconclusive = small, poorly fitted or top-dose-only effect, or another doubt; inactive = no such curve, though single readings can be large; an effect the other way counts as inactive or inconclusive. Potency is read from the fitted curve at half-maximal effect.
SMILES,FUS yeast rescue,PTAP TSG101 blk,aSyn rescue,Abeta yeast res,TDP-43 yeast inh
COc1ccc(C(C)(O)c2nc(-c3cnc4ccccc4c3)cs2)cc1 (configuration not stated),i,.,?,i,35µM*
CC(CC(=O)NCc1ccc(Cl)cc1Cl)CC1=NS(=O)(=O)c2ccccc2N1 (configuration not stated),i,.,.,i,-1%
O=S(=O)(Nc1ccc2oc3c(c2c1)CCCC3)c1cc(Cl)ccc1Cl,i,.,.,?,35µM*
c1ccc(CCNc2ncnc3c2cnn3-c2ccccc2)cc1,i,-1%,-18%,i,16µM*
O=C(/C=C/c1cccs1)NC(=S)NNC(=O)c1ccccc1O,i,-6%,11%,i,-32%
Cc1ccc(NC(=O)Nc2nnc(N3CCCC3)s2)c(C)c1,i,.,.,i,22%[9.22 µM]
Cc1ccc(-c2nc3ncccn3c2NC(=O)Nc2ccc(F)cc2)cc1,i,.,.,.,.
O=C(C[n+]1cccc2cc(Cl)ccc21)c1ccc2ccccc2c1,.,.,1%,.,.
O=C(COCc1cc(-c2ccc3c(c2)OCO3)on1)NCc1ccccc1Cl,i,.,.,i,28µM*
COc1ccc(Cl)cc1NC(=O)COC(=O)c1c(-c2ccccc2)noc1C,i,-3%,18%,?,13µM*
O=C(COCc1cc(-c2ccc3c(c2)OCO3)on1)NCc1ccc(F)cc1,i,.,.,i,28%
CCCCN(C)C(=O)c1ccc2c(c1)N(Cc1cccc(Cl)c1)C(=O)c1ccccc1S2=O (configuration not stated),?,.,.,i,18%
CCOC(=O)c1cnc2c(C(F)(F)F)cccc2c1N1CCOCC1,i,-6%,12%,i[9.22 µM],5%
Cc1ccc(N2CCN(C(=O)c3c(C)oc4ncnc(N5CCOCC5)c34)CC2)c(C)c1,i,.,.,i,?
O=C(c1cccc(COc2cccc3ccccc23)c1)N1CCCC1,?,-5%,17%,i,22µM*
CCc1ccc(-c2nnn(CCC(=O)OC)n2)cc1,i,-9%,8%,i,16µM*
CCN(CC(=O)Nc1ccc(NC(C)=O)cc1)C(=O)/C=C/c1cn(-c2ccccc2)nc1-c1ccc(C)cc1,32µM*,-2%,3%,i,16%
N#C/C(=C\c1ccc(F)c(Br)c1)C(=O)NC1CC1,i,0%,?,?,?
CCn1cc2nc(SCc3ccc(F)cc3)n(Cc3ccc(Cl)cc3)c(=O)c2n1,i,.,.,i,9%
CCCCN(CC)C(=O)CSc1c2c(nc3ccc(Cl)cc13)CCCC2,i,.,.,i,22µM*
Fc1ccc(Nc2ncnc3sc4c(c23)CCC4)cc1,i,-8%,32µM*,i,18µM*
COc1cccc(CSc2nnc(CSc3nc4nc(C)cc(C)n4n3)s2)c1,i,-7%,2%,i,20µM*
O=C(NCC1CCCO1)C(c1ccc(F)cc1)N(CCCN1CCOCC1)C(=O)c1ccc(-c2ccccc2)[nH]1 (configuration not stated),i,-5%,-3%,i,-22%
S=C(Nc1ccccn1)Nc1ccccc1Cl,i,-3%,-4%,i,16µM*
CCOC(=O)c1noc2ncn(Cc3ccc([N+](=O)[O-])cc3)c(=O)c12,i,.,.,i,20µM*
SMILES,FUS yeast rescue,PTAP TSG101 blk,aSyn rescue,Abeta yeast res,TDP-43 yeast inh
C=CCNC(=S)N/N=C/c1cn(C)c2ccccc12,i,0%,-11%,?,20µM*
CCc1nc2c(OCc3ccc(C(F)(F)F)cc3)cccn2c1N(C=O)Cc1ccc(OC)cc1,i,.,6%,i,13%
Cc1ccc(Cl)cc1N1CCN(C(=O)c2cc(S(=O)(=O)N3CCCC3)c[nH]2)CC1,?,.,.,i,-12%
Cn1c(/C(C#N)=C/c2ccccc2Br)nc2ccccc21,i,.,.,i,11µM*
Cc1ccc2nc(N3CCN(C(=O)CCC(=O)O)CC3)nc(-c3ccccc3)c2c1,i,-3%,0%,i,5%
COc1cccc(C2=CC(=O)C[C@H](c3ccc4c(c3)OCO4)C2)c1,i,-2%,0%,i,18µM*

# Screening results as filed in PubChem BioAssay.
